# Assay results taken from PubChem BioAssay AID651949 (Broad Institute, 2012).
# Potency and affinity values are given separately. Activity calls are given as the source filed them.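 The calls were made as follows: active = compounds lowering cell ATP signal whose fitted half-maximal concentration is at most twice the top tested dose; inconclusive = flat curve with 30 to 70% signal loss, or poor fit; inactive = the rest.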
# Assay: viability loss in HEK293T cells – cell-based, CellTiter-Glo luminescence, dry powder, set 6, cytotoxicity control, dose response (AID 651949)
# Conditions: CellTiter-Glo ATP luminescence, 48 h; series mostly up to 26 µM
row,SMILES,outcome
1,FC(F)(F)c1ccccc1CSc1nnc(-c2ccccc2)o1,inactive
2,O=S(Cc1ccccc1)c1nnc(-c2ccccc2)o1 (centres undefined),inactive
3,CC1(O)CN(CCSc2nnc(-c3ccccc3)o2)C1,inactive
4,c1ccc(CSc2nnc(-c3ccccc3)s2)cc1,inactive
5,c1ccc(Cn2cc(CSc3nnc(C4CCC4)o3)nn2)cc1,inactive
6,Fc1ccc(CSc2nnc(-c3ccncc3)o2)cc1,inactive
7,COc1ccccc1-c1nnc(SCc2ccccc2)o1,inactive
8,COCCOCCSc1nnc(-c2ccccc2)o1,inactive
9,c1ccc(-c2nnc(SCc3ccccn3)o2)cc1,inactive
10,Cc1cccc(CSc2nnc(-c3ccccc3)o2)c1,inactive
11,O=S(Cc1cn(Cc2ccccc2)nn1)c1nnc(-c2ccc(Cl)cc2)o1 (centres undefined),inactive
12,c1ccc(CSc2nnc(Cc3ccccc3)o2)cc1,inactive
13,COc1ccccc1-c1nnc(SCc2ccccn2)o1,inactive
14,c1ccc(CSc2nnc(-c3cc4ccccc4o3)o2)cc1,inactive
15,Cc1nnc(SCc2ccccc2)o1,inactive
16,Cc1ccc(-c2nnc(SCc3ccccn3)o2)cc1,inactive
17,Fc1ccccc1CSc1nnc(-c2ccccc2)o1,inactive
18,Fc1ccc(-c2nnc(SCc3ccccc3)o2)cc1,inactive
19,c1ccc(CSc2nnc(-c3cccnc3)o2)cc1,inactive
20,Clc1ccc(-c2nnc(SCc3ccccn3)o2)cc1,inactive

row,SMILES,outcome
1,Clc1ccc(-c2nnc(SCc3cn(-c4ccccc4)nn3)o2)cc1,inactive
2,FC(F)(F)Oc1ccccc1CSc1nnc(-c2ccccc2)o1,inactive
3,COc1cccc(-c2nnc(SCc3ccccc3)o2)c1,inactive
4,c1ccc(CSc2nnc(-c3ccco3)o2)cc1,inactive
5,c1ccc(CSc2nnc(-c3ccncc3)o2)cc1,inactive
6,Cc1ccc(CSc2nnc(-c3ccccc3)o2)cc1,inactive
7,CS(=O)(=O)c1cccc(CSc2nnc(-c3ccccc3)o2)c1,inactive
8,Cc1ccccc1-c1nnc(SCc2ccccc2)o1,inactive
9,Fc1ccc(-c2nnc(SCc3cn(Cc4ccccc4)nn3)o2)cc1,inactive
10,FC(F)(F)c1ccccc1-c1nnc(SCc2ccccc2)o1,inactive
11,c1ccc(CNc2nnc(-c3ccccc3)o2)cc1,inactive
12,FC(F)(F)Oc1cccc(CSc2nnc(-c3ccccc3)o2)c1,inactive
13,Fc1ccc(CSc2nnc(-c3ccccc3)o2)cc1,inactive
14,CN(C)CCSc1nnc(-c2ccccc2)o1,inactive
15,c1ccc(CSc2nnc(-c3cscn3)o2)cc1,inactive
16,Fc1ccc(-c2nnc(SCc3cn(-c4ccccc4)nn3)o2)cc1,inactive
17,Clc1ccccc1-c1nnc(SCc2ccccc2)o1,inactive
18,CC(C)c1nnc(SCc2ccccc2)o1,inactive
19,Brc1ccc(-c2nnc(SCc3ccccn3)o2)cc1,inactive
